# Results taken from PubChem BioAssay (NCI).
# This is part of a sample that, as a whole, favours compounds with a hit. Of some 79,000 tested, about 15% had one in any assay. Values without a mark were called inactive. Activity calls are given as the source filed them. Rule as the data show it: active = growth inhibition above about 70%; inactive = the rest.
# Experiments:
# [1] = NCI Yeast Anticancer Drug Screen. Data for the rad50 strain (AID 155);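 also: 0% = growth of vehicle-only cultures of the same strain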; conditions: S. cerevisiae rad50 strain growth inhibition; at 50.0 µM; active compounds read high
# In short: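 Inhibition values express reduced yeast growth in compound-treated cultures relative to vehicle-treated controls.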
# [2] = NCI Yeast Anticancer Drug Screen. Data for the mec2-1 strain (AID 157); conditions: S. cerevisiae mec2-1 strain, at 50.0 µM, active compounds read high
# In short: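 Mutant yeast (mec2-1) grown with compound; growth inhibition relative to vehicle control reported.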
# [3] = NCI Yeast Anticancer Drug Screen. Data for the sgs1 mgt1 strain (AID 161);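 also: 0% = growth of cultures given vehicle only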; conditions: S. cerevisiae sgs1 mgt1 strain, at 50.0 µM, active compounds read high
# In short: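 Growth of a repair-deficient yeast mutant was monitored after compound treatment and expressed as inhibition relative to vehicle-treated cultures.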
# [4] = NCI Yeast Anticancer Drug Screen. Data for the cln2 rad14 strain (AID 165);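 also: 0% = growth equal to vehicle treated cultures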; conditions: S. cerevisiae cln2 rad14 strain, at 50.0 µM, active compounds read high
# In short: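 Readout is yeast growth inhibition versus vehicle-treated controls, using a strain with cln2 and rad14 alterations exposed to compound.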
# [5] = NCI Yeast Anticancer Drug Screen. Data for the bub3 strain (AID 167); conditions: S. cerevisiae bub3 mutant strain, at 50.0 µM, active compounds read high
# In short: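 Steps: expose the mutant yeast strain to compound; grow alongside vehicle-treated cultures; measure growth; express inhibition against the vehicle cultures.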
# [6] = NCI Yeast Anticancer Drug Screen. Data for the mlh1 rad18 strain (AID 175); conditions: S. cerevisiae mlh1 rad18 strain growth inhibition; at 50.0 µM; active compounds read high
# In short: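 Genetically defined yeast (DNA repair-deficient) exposed to compounds; growth inhibition determined relative to vehicle.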
SMILES,growth inhibition [1],growth inhibition [2],growth inhibition [3],growth inhibition [4],growth inhibition [5],growth inhibition [6]
COC1(OC)c2no[n+]([O-])c2CCC1O (configuration not stated),-6.6%,-17.4%,-24.1%,10%,4%,-4.45%
CC(=O)Nc1ccc(/C=N\NC(=S)Nc2ccc(F)cc2)cc1,-13.4%,-12.7%,-3.9%,-53.1%,4.65%,-18.8%
CS(=O)(=O)c1ccc(N2CCCCC2)c([N+](=O)[O-])c1,29.9%,6.05%,27.6%,16.7%,10.9%,-4.9%
C[N+](C)(N)CCS(N)(=O)=O,0.15%,-9.8%,5.6%,-22.4%,26.7%,0.5%
CN(C)Cc1cc(C(=O)/C=C/c2c(Cl)cccc2Cl)cc(CN(C)C)c1O,-32%,-17.6%,-3%,-31.2%,-0.75%,-18.9%
CCCCC/C(=C\c1ccccc1)C1OCC(COC(C)=O)O1 (configuration not stated),-37.6%,-5.8%,-2.25%,-30.2%,40.8%,-2.6%
O=C(CCC(=O)Nc1ccc(Cl)c(Cl)c1)CC(=O)c1ccc2ccccc2c1,22%,9.6%,2.45%,19.9%,2.2%,-12.1%
COc1ccc2c(c1)NC(C(C)C)=NS2(=O)=O,17.9%,15.8%,17.4%,4.95%,18.4%,25.8%
CC(C)C1NC(=O)NC1=O (configuration not stated),-4%,-23.2%,-3.7%,10.7%,0.65%,-4.4%
Cc1ccc(OC(=O)Nc2ccc(C(=O)O)c(O)c2)cc1,-10.9%,8.3%,9.2%,-6.75%,-4.7%,-5.2%
Nc1ncnc2c1N=C(c1ccccc1)CC(c1ccccc1)N2 (configuration not stated),-8.75%,-5.15%,-4.15%,3.15%,-35.4%,2.6%
CCOC(=O)C[n+]1cccc(Br)c1,-2.6%,6.45%,-6.85%,-6.5%,16.3%,-0.45%
CCCCCCCCCC1OCC(COCC)O1 (configuration not stated),-2.6%,-9%,7.5%,-17.4%,14.8%,-7.15%
CC[N+](CC)(CC)C[Si](C)(C)C,5.05%,5.7%,12.1%,2.4%,12%,-6%
C/C(=N/NC(=O)c1ccncc1)C(F)(F)F,-29.8%,5.75%,-25.9%,-6.85%,14%,7.85%
CNCCCCCCNc1cc(OC)cc2cccnc12,45%,18.7%,56%,7.05%,23.1%,58.8%
COC1=C(C(C2=C(OC)CC(C)(C)CC2=O)c2ccc3c(c2)OCO3)C(=O)CC(C)(C)C1,31.6%,7.7%,-9.05%,0.3%,-0.65%,11.9%
O=C(O)CCc1cccc2c(=O)cc(-c3ccccc3)oc12,-10.3%,-1.7%,0.8%,30.9%,8.35%,3.35%
c1ccc(C(C2=Nc3cccc4cccc(c34)N2)c2ccccc2)cc1,-36.6%,-18.4%,-50.7%,11.1%,-9.75%,-22.8%
CC1(C)C2CC3C(C2)C31C,1%,3.6%,-10.2%,5.35%,1.3%,-0.75%
CCCCCCCCCCCCCCCCCC(=O)N1CC[N+](C)(C)CC1,99.7% (active),99.7% (active),99.7% (active),99% (active),99.3% (active),99.5% (active)

SMILES,growth inhibition [1],growth inhibition [2],growth inhibition [3],growth inhibition [4],growth inhibition [5],growth inhibition [6]
CCN(Cc1ccc(C(=O)OC)cc1)c1cccc(NC(C)=O)c1,33.5%,6.7%,29.9%,-9.7%,20.3%,34%
CSc1nc(N)n2nc(C)cc2n1,-9.3%,-13.7%,10.2%,6.9%,33.3%,-3.8%
O=C(Nc1ccc(Nc2ccc(NC(=O)c3ccccc3)c3c2C(=O)c2ccccc2C3=O)c2c1C(=O)c1ccccc1C2=O)c1ccccc1,6.8%,-15.6%,6.05%,6.1%,-1.95%,-9.1%
Cc1ccc2nc(N(C)C)nc-2c2[nH]c(=O)[nH]c12,-28.9%,-31.6%,-12.2%,3.9%,-28.9%,-19.3%
CC1=NNC(=O)C1(C)C,-16.4%,0.7%,-20.6%,26.1%,3.3%,4.55%
C[N+]12CCCCC1CC2 (configuration not stated),29.4%,-5.25%,-7.35%,-39.5%,-40.3%,9.85%
C=C[C@@H]1C(CO)=CCC2[C@H]1CCC1C(C)(C)C(=O)CC[C@]21C (some centres not stated),-7.95%,-13.4%,-5.7%,2.7%,0.05%,-47.1%
O=C(O)c1ccccc1N=N/C(=N\Nc1ccccc1C(=O)O)c1ccnc2ccccc12,37.5%,10%,29.3%,11.2%,2.8%,26.9%
O=C(O)CCc1ccc2ccccc2n1,6.3%,-6.6%,-19.8%,-0.05%,-20.6%,-20.2%
CN(c1ccccc1)c1nc(Cl)c(Cl)c(Cl)n1,-0.2%,-11.5%,6.55%,-39.9%,2.45%,-3.5%
N=Cc1ccccc1O,-3.3%,-10.3%,-4.8%,7.8%,2.9%,2.55%
Cc1c(Br)cc(Br)c(O)c1Br,37.3%,26.9%,23.7%,-29.4%,9.1%,31.1%
O=C(CCc1ccco1)CCc1ccco1,7.6%,-3.35%,5.45%,-9.05%,-3.5%,-0.6%
CN(C)N=Nc1ccc(C(=O)NC(Cc2ccccc2)C(=O)O)cc1 (configuration not stated),1.45%,-4.1%,3.2%,0.55%,3.3%,6.45%
CCCOC(=O)/C(C)=C\c1ccccc1,21%,15.9%,17.6%,15.3%,-0.6%,16.9%
CC(=O)OCCOC(C)=O,15.2%,4.35%,-5.1%,19.9%,21.3%,1.45%
COC(=O)/C(C#N)=C/Sc1ccccc1,61.6%,33.7%,38%,7.2%,26.6%,-7.7%
NC(N)=NCCS(=O)(=O)O,5.8%,7.35%,-2%,9.1%,-2.35%,20.4%
C#CCN(CCO)Cc1ccccc1,-3.4%,-18.6%,-3.75%,9.25%,-4%,2.7%
CCN1c2ccccc2CC(CCN(C)Cc2ccccc2)(C(N)=O)c2ccccc21 (configuration not stated),26.1%,-1.15%,-7.7%,7.45%,5.3%,-6.05%
N=C(N)SCc1cccc(Cl)c1,-20%,-14%,-4.55%,-82.1%,-9.45%,-22.6%
